An excerpt weighted towards active compounds, which were near 12% of everything screened.
PLK1 PBD block = blocks phosphopeptide binding to human PLK1 polo-box domain | P53350 | Plk1 PBD binding of FITC phosphopeptide, fluorescence polarization | actives 2.8% (n = 360,000) | Potency, µM, without a hit: max response, negative = inhibition, actives largely listed as inhibitors; further: series mostly up to about 57 µM; on the % scale 0 is the no-effect control and ±100 the full control effect; nearly all actives have a fitted effect of over 65% in size
Target sequence (P53350 whole entry, looked up, the tested form may be a part): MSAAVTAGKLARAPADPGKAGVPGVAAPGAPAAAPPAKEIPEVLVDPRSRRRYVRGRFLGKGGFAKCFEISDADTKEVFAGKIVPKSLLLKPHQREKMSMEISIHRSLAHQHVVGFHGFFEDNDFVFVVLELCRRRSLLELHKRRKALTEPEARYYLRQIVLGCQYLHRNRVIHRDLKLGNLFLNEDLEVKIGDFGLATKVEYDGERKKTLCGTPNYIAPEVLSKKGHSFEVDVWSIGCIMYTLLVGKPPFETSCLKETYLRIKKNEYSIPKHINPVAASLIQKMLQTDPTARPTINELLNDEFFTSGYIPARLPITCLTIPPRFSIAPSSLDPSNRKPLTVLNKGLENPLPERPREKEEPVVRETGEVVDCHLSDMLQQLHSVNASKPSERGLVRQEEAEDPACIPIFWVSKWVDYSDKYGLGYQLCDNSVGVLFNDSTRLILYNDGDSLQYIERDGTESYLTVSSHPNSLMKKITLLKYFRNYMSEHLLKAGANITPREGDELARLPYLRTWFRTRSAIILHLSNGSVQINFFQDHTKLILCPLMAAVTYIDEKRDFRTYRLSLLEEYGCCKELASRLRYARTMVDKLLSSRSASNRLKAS
BAZ2B inh = inhibitors of human BAZ2B bromodomain; Q9UIF8; AlphaScreen BAZ2B-H3K14Ac peptide displacement; Potency, µM (highest dose often 114 µM), without a hit: at the highest dose activity change, negative = inhibition, most hits filed as inhibitors; actives 4.4% (n = 360,000); AID 504333; further: on the % scale 0 is the no-effect control and ±100 the full control effect; nearly all actives have a fitted effect of over 60% in size
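Compounds, titrated to a top concentration of 110 uM, were incubated 30 min at room temperature with preformed BAZ2B/acetyl-K14 H3 peptide complex (50 nM each). Proximity signal was measured by AlphaScreen after 20 min with beads.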
G9a inh = G9a (human) methyltransferase inhibition. Q96KQ7. G9a H3K9 monomethylation, AlphaScreen, 2 h. Potency, µM (series often up to 102 µM), without a hit: at the top dose activity, negative = inhibition, actives largely listed as inhibitors. actives 8.8% (n = 350,000); further: on the % scale 0 is the no-effect control and ±100 the full control effect; nearly all actives have a fitted effect of over 75% in size
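AlphaScreen read-out: biotin-H3K9 peptide (500 nM) methylation by 20 nM enzyme with 20 uM SAM, 2 h at room temperature after 15 min compound preincubation; anti-monomethyl H3K9 antibody plus donor/acceptor beads, 10 min dark.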
JMJD2A Tudor = JMJD2A Tudor domain (human) inhibition. Potency, µM (doses to about 114 µM), for inactives: at the top dose activity change, negative = inhibition, usual class: inhibitors. actives 4.4% (n = 390,000). AlphaScreen JMJD2A-Tudor / H3K4me3 peptide binding; further: on the % scale 0 is the no-effect control and ±100 the full control effect; nearly all actives have a fitted effect of over 50% in size
HP1b binding inh = HP1-beta chromodomain-methylated histone interaction inhibition. AlphaScreen HP1-beta / biotin-H3K9me3 peptide binding. Potency, µM (titrated, usually from 114 µM), for inactives: top-dose activity change, negative = inhibition, actives largely listed as inhibitors. actives 0.56% (n = 390,000); further: nearly all actives have a fitted effect of over 70% in size
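HP1-beta protein (50 nM final) preincubated 30 min at room temperature with biotinylated H3(1-18)K9me3 peptide (50 nM) in PBS pH 7.4, 0.01% Tween-20, then compound added for 30 min. AlphaScreen streptavidin donor/nickel chelate acceptor beads (10 ug/mL final), 30 min dark, luminescence read.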
Sfp PPTase inh = blocks B. subtilis Sfp PPTase activity. Q9F4F7. Biochemical Sfp PPTase activity, qHTS. Potency, µM, for the others: largest response in the series, negative = inhibition, most hits filed as inhibitors. actives 3.5% (n = 310,000);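 further: the enzyme is Sfp with the accession as filed and its product quenches rhodamine fluorescence; 0% = enzyme reaction without inhibitor and -100% = no enzyme wells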
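With Hepes-Na pH 7.6 buffer containing 10 mM MgCl2, Sfp (15 nM) modified BHQ-2-YbbR (12.5 uM) using rhodamine-CoA (5 uM). Two reads 30 minutes apart at 525/598 nm yielded each well's rate.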
Starred values were filed as active, the others as inactive; ! = a repeat was not active; [ ] = dose if it differs, or a comment. The call rests on the fitted dose curve; in most records, active means well fitted curve in the direction sought with a large enough effect; inconclusive means small, poorly fitted or top-dose-only effect, or another doubt; inactive means no such curve, though single readings can be large; an effect the other way counts as inactive or inconclusive. Potency means the concentration at half of the fitted maximal effect.

C/C(N)=C(/C#N)C(=O)COC(=O)c1cc(-c2ccc(Br)cc2)nc2ccccc12 was read as PLK1 PBD block 4%, BAZ2B inh 16%, G9a inh 1.8µM*, JMJD2A Tudor -4%, HP1b binding inh 14% and Sfp PPTase inh 3%.
For O=C(NNc1ccc(C(F)(F)F)cc1[N+](=O)[O-])c1ccc(NS(=O)(=O)c2ccc(F)cc2)cc1 the results were PLK1 PBD block -23%, BAZ2B inh 10µM*, G9a inh 25µM*, JMJD2A Tudor 22µM*, HP1b binding inh inconclusive and Sfp PPTase inh 7%.
COc1cc(OC)c(N(C)C(=O)CCNC(=O)Cn2cnc3ccccc3c2=O)cc1Cl was read as PLK1 PBD block 2%, BAZ2B inh 0%, G9a inh 15%[12.7 µM], JMJD2A Tudor -9%, HP1b binding inh 19% and Sfp PPTase inh 8%.
`CCOc1cccc(/C(O)=C2/C(=O)C(=O)N(Cc3ccco3)C2c2ccncc2)c1` (stereo not given) gave PLK1 PBD block -16%, BAZ2B inh inconclusive, G9a inh 45µM*, JMJD2A Tudor inconclusive, HP1b binding inh 42% and Sfp PPTase inh -26%.
For N#Cc1c(-c2ccccc2F)cc(C2CC2)nc1SCC(=O)c1cccs1 the results were PLK1 PBD block -19%, BAZ2B inh -4%, G9a inh 45µM*, JMJD2A Tudor -4%, HP1b binding inh 29% and Sfp PPTase inh 3%.
O=C(CN1CCCC1)N/N=C/c1c(O)ccc2ccccc12 was read as PLK1 PBD block 5%, BAZ2B inh 28µM*, G9a inh 8%, JMJD2A Tudor 79µM*, HP1b binding inh 50% and Sfp PPTase inh 2%.
Screening O=C(CSc1nnc2c3ccccc3c3ccccc3c2n1)Nc1ccccc1 returned BAZ2B inh -5%[57.1 µM], G9a inh 45µM* and Sfp PPTase inh 9%.
Screening O=c1/c(=C/c2ccco2)sc2n1CN(c1ccccc1)CN=2 returned PLK1 PBD block -13%, BAZ2B inh -6%, G9a inh 13µM*, JMJD2A Tudor -18%, HP1b binding inh 0% and Sfp PPTase inh 2%.
CCC(C)S(=O)(=O)c1oc(-c2ccc(F)cc2)nc1S(=O)(=O)c1ccc(F)cc1 (stereo not given) was read as BAZ2B inh -13%, G9a inh -3%[59 µM], JMJD2A Tudor -7% and HP1b binding inh 49%.
`O=C[C@@H]1CCCN1C(=O)[C@@H]1CCCN1C(=O)OCc1ccccc1` gave G9a inh 8.9µM* and Sfp PPTase inh 56µM*.
For O=c1c([N+](=O)[O-])c(O)c2ccccc2n1Cc1ccccc1 the results were PLK1 PBD block -13%, BAZ2B inh -17%, G9a inh 28µM*, JMJD2A Tudor -28%, HP1b binding inh 18% and Sfp PPTase inh inconclusive.
C[C@H](NC(=O)[C@@H](N)Cc1ccc(O)cc1)C(=O)NCC(=O)N[C@H]1CSSC[C@@H](C(=O)O)NC(=O)[C@H](CO)NC(=O)[C@H]([C@@H](C)O)NC(=O)[C@H](Cc2ccccc2)NC(=O)[C@H]([C@@H](C)O)NC(=O)[C@H](CCCCN)NC(=O)[C@@H](Cc2c[nH]c3ccccc23)NC(=O)[C@H](Cc2ccccc2)NC(=O)[C@H](Cc2ccccc2)NC(=O)[C@H](CC(N)=O)NC(=O)[C@H](CCCCN)NC1=O was read as Sfp PPTase inh 2%.
For CCc1nc(N2CCN(C(=S)NCCCOC)CC2)c2c3c(sc2n1)CCCC3 the results were PLK1 PBD block -1%, BAZ2B inh inconclusive, G9a inh 16%[59 µM], JMJD2A Tudor -31%, HP1b binding inh 17% and Sfp PPTase inh -2%.
`CCOC(=O)c1c(-c2ccccc2)csc1NC(=O)c1cc(-c2ccc(Br)cc2)on1` gave BAZ2B inh -27%, G9a inh 6.3µM*, JMJD2A Tudor -6% and HP1b binding inh inconclusive.
Screening O=C(Nc1ccccn1)Nc1cccs1 returned PLK1 PBD block -2%, BAZ2B inh inconclusive, G9a inh 56µM*, JMJD2A Tudor -18%, HP1b binding inh 17% and Sfp PPTase inh 50µM*.
`O=C(Cc1ccccc1)NNC(=O)c1ccc(NC(=O)c2ccccc2)cc1` gave PLK1 PBD block -12%, BAZ2B inh -26%, G9a inh inconclusive, JMJD2A Tudor -20%, HP1b binding inh 35% and Sfp PPTase inh -6%.
Cc1cccc2sc(NC(=O)CCn3cccc3)nc12 was read as PLK1 PBD block -5%, G9a inh 50µM*, JMJD2A Tudor -32%, HP1b binding inh inconclusive and Sfp PPTase inh 13%.
`O=C(CC1C(=O)NCCN1Cc1cccc(Oc2ccccc2)c1)NCC1CCOCC1` (stereo not given) gave PLK1 PBD block -16%, BAZ2B inh -28%, G9a inh 45µM*, JMJD2A Tudor -17%, HP1b binding inh 47% and Sfp PPTase inh -8%.
Screening CCc1ccccc1NC(=O)Nc1cccs1 returned PLK1 PBD block 2%, BAZ2B inh 3%, G9a inh 50µM*, JMJD2A Tudor -13%, HP1b binding inh 43% and Sfp PPTase inh 50µM*.
Screening COc1cccc(OC)c1C(=O)Nc1ccc(N2CCCC2)cc1 returned PLK1 PBD block -24%, BAZ2B inh inconclusive, G9a inh 13µM*, JMJD2A Tudor inconclusive, HP1b binding inh -13% and Sfp PPTase inh 9%.
Screening O=c1c(CCc2ccccc2)nc2cnc(N3CCNCC3)nc2n1Cc1ccc(F)cc1 returned G9a inh 2%[12.7 µM] and Sfp PPTase inh 50µM*.
For COc1ccc(C(C)(O)c2nc(-c3csc4ccccc34)cs2)cc1 (stereo not given) the results were PLK1 PBD block -7%.
Screening C=CCN(CC=C)S(=O)(=O)c1ncn[nH]1 returned PLK1 PBD block -18%, BAZ2B inh 79µM*, G9a inh inconclusive, JMJD2A Tudor -34%, HP1b binding inh 15% and Sfp PPTase inh -24%.
For CCn1c(C)cc(/C=C2/NC(=O)N(c3ccccc3)C2=O)c1C the results were PLK1 PBD block 21µM*, BAZ2B inh inconclusive, JMJD2A Tudor inconclusive, HP1b binding inh -9% and Sfp PPTase inh -7%.
For Oc1ccc(/C=N/Nc2ccnc3cc(Cl)ccc23)cc1O the results were PLK1 PBD block -12%, BAZ2B inh 40µM*, G9a inh inconclusive, JMJD2A Tudor -12%[11.4 µM], HP1b binding inh -19% and Sfp PPTase inh inconclusive.
CCN1C(=O)c2cccc3c(S(=O)(=O)N(C(C)=O)c4ccc(OC(C)=O)cc4)ccc1c23 was read as PLK1 PBD block 0%, JMJD2A Tudor 20% and HP1b binding inh 83%.
For CSCCC(NC(=O)c1ccccc1)C(=O)N1CCN(C(C)=O)CC1 (stereo not given) the results were PLK1 PBD block 1%, BAZ2B inh -2%, G9a inh -1%[59 µM], JMJD2A Tudor -1% and HP1b binding inh 26%.
For C[C@@H]1C(=O)O[C@H]2[C@H](O)[C@@]34[C@H]5CC(C(C)(C)C)[C@]36[C@H](OC(=O)[C@H]6O)O[C@]4(C(=O)O5)[C@@]12O (stereo not given in full) the results were Sfp PPTase inh 2%.
